# Experimental data taken from PubChem BioAssay (NCI).
# The panel holds about 83,000 compounds, 20% with a hit somewhere; the sample as a whole holds those more often.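 A percent growth of 40 corresponds to 60% growth inhibition; 0 means no net growth; -100 means all cells died. Active threshold: below 10.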 Values without a mark were called inactive. Activity calls are given as the source filed them.
# Legend:
# Experiment in all cases: NCI-60 one-dose screen, 48 h (100 = growth as untreated, 0 = no growth, -100 = all killed)
# DU-145 prostate = conditions: 10 µM unless noted
# K-562 leukemia = conditions: 10 µM unless noted
# MALME-3M melanoma = conditions: 10 µM unless noted
# MDA-MB-231 breast = conditions: 10 µM unless noted
# RXF 393 renal = conditions: 10 µM unless noted
# SF-268 CNS = conditions: 10 µM unless noted
# SF-295 CNS = conditions: 10 µM unless noted
# SF-539 CNS = conditions: 10 µM unless noted
# UACC-257 melanoma = conditions: 10 µM
# M14 melanoma = conditions: 10 µM unless noted
# HCT-15 colon = conditions: 10 µM unless noted
# HT29 colon = conditions: 10 µM unless noted
# SNB-75 CNS = conditions: 10 µM unless noted
# SNB-19 CNS = conditions: 10 µM unless noted
# U251 CNS = conditions: 10 µM unless noted
# PC-3 prostate = conditions: 10 µM unless noted
# SK-MEL-5 melanoma = conditions: 10 µM unless noted
# UACC-62 melanoma = conditions: 10 µM unless noted
# LOX IMVI melanoma = conditions: 10 µM unless noted
# SK-MEL-28 melanoma = conditions: 10 µM unless noted
Structure (SMILES),growth (DU-145 prostate),growth (K-562 leukemia),growth (MALME-3M melanoma) [%],growth (MDA-MB-231 breast) [%],growth (RXF 393 renal),growth (SF-268 CNS) [%],growth (SF-295 CNS),growth (SF-539 CNS),growth (UACC-257 melanoma),growth (M14 melanoma),growth (HCT-15 colon),growth (HT29 colon),growth (SNB-75 CNS),growth (SNB-19 CNS) [%],growth (U251 CNS),growth (PC-3 prostate) [%],growth (SK-MEL-5 melanoma),growth (UACC-62 melanoma),growth (LOX IMVI melanoma),growth (SK-MEL-28 melanoma)
COc1ccc(C2C(C#N)=C(N)Oc3c2sc2ccc(C)cc32)cc1 (stereo not given),36.3%,18.2%,50,42.2,-7.62% (active),44.7,9.1% (active),21%,57.1%,20.9%,19.2%,25.3%,-3.3% (active),38.6,26.9%,33.1,2.75% (active),23.4%,38%,55.6%
CC(=O)c1ccc(NC(=O)COc2ccc(C3SCC(=O)N3c3ccc(Br)cc3)cc2)cc1 (stereo not given),104%,90.8%,107,90.6,99.3%,103,98%,99.2%,102%,99.9%,98.4%,107%,100%,95.2,100%,91.6,96.4%,79.5%,92.1%,104%
CN1CCN(c2ccc(NC(=O)Nc3ccc4c(ccn4-c4cccc(C(N)=O)n4)c3)cc2C(F)(F)F)CC1,77.2%,-13.8% (active),16,74.8,-12.9% (active),82.1,-54.7% (active),6.11% (active),-14% (active),-47% (active),3.6% (active),5.77% (active),82.2%,53.2,33.8%,50.9,75%,94.1%,-27.7% (active),-53.6% (active)
COc1ccc2c(ccn2C(=O)N2c3ccccc3Sc3ccccc32)c1,28.2%,18.7%,51.3,64.5,12%,63,16.5%,11.6%,70.3%,21.8%,32.7%,-12.6% (active),-3.95% (active),30.8,27%,35.2,24.5%,33.3%,46.5%,66.4%
CCN1C(=O)N(CC)C2SC(N/N=C/c3cccs3)=NC21 (stereo not given),14.6%,11.5%,66.4,24.5,72.5%,35.7,17.1%,-9.73% (active),54.2%,6.49% (active),14.8%,1.59% (active),50.6%,25.9,10.2%,28.4,-5.21% (active),36.7%,8.77% (active),54.2%
C(=C(\C1=NCCN1)n1cnc2ccccc21)/c1cccc2ccccc12,98.1%,84.9%,91.7,81,46.9%,85,76.9%,91.7%,94.7%,70%,88.2%,95%,78.2%,88.8,94.6%,78.6,87.3%,88.1%,83.8%,93.8%
CCOC(=O)c1c(NCC(=O)Nc2ccc(Br)cc2)sc2c1CCCC2,66.7%,10.8%,21.7,36.5,-50.1% (active),58.4,39.1%,12%,76.2%,46.3%,-14.2% (active),25.7%,46.2%,56.7,-6.08% (active),55,39.8%,46.9%,4.11% (active),67.6%
O=C(C[n+]1ccnc2ccccc21)c1ccc(O)c(O)c1,47.3%,16.6%,54.7,55.3,17%,85.7,87.5%,53.1%,57.8%,61.3%,12.8%,18.3%,98.2%,80.8,63.8%,44.7,81.6%,54.6%,8.68% (active),63.3%
CS(=O)c1nccc(-c2c(-c3ccc(F)c(OCCc4ccc(F)cc4)c3)nc3sccn23)n1 (stereo not given),1.03% (active),7.91% (active),55.6,45,60.9%,93.3,98.3%,91.2%,-0.163% (active),67.6%,11.7%,7.84% (active),88.7%,70.8,92.6%,60.5,99.1%,86%,19.9%,64.8%
O=c1[nH]c(CCl)nc2c1cnn2-c1ccccc1,98.6%,87.5%,110,101,94.1%,99.9,110%,97.1%,96.2%,95.7%,99.9%,115%,93.6%,96.4,103%,105,99%,96.2%,-38.5% (active),107%
Cn1nc(Nc2ccccc2)c(C(=O)NN)c1N,106%,108%,90.9,93,109%,103,103%,96%,102%,101%,97.8%,103%,81.6%,101,102%,95.1,99.3%,96.8%,97.2%,103%
CN1CCN(c2nc(-c3cnc4ccccc4n3)cc3ccccc23)CC1,77.1%,-52.1% (active),69,71.4,23.9%,71.1,89.9%,80.1%,91%,-80% (active),7.27% (active),21.3%,72.7%,81.1,68%,70.8,66.4%,-7.14% (active),20%,30.9%
CCOC(=O)C1=C(C)Nc2nc3ccccc3n2C1c1ccccc1 (stereo not given),105%,76.1%,94.3,95.8,107%,102,102%,96.9%,97.4%,102%,90.8%,97.9%,99.1%,97.8,101%,97.7,99.3%,85.7%,90.4%,109%
O=C(O)CNS(=O)(=O)c1ccc(Oc2ccc(S(=O)(=O)NCC(=O)O)cc2)cc1,105%,94.3%,99.1,102,112%,96.6,113%,92.7%,102%,100%,102%,99.3%,66.6%,98.1,99.3%,98.6,101%,99%,99.8%,101%
COc1ccc(/C=C/C(=O)c2nnn(-c3ccc(Br)cc3)c2C)cc1OC,73.5%,19.2%,83,83.3,80.3%,89.4,80.2%,83.7%,85.3%,60.4%,60.7%,62.2%,81.6%,78.9,86.8%,75.3,63.9%,62%,43.5%,96.5%
